Bioassay records: PubChem BioAssay, National Center for Advancing Translational Sciences (NCATS)
An excerpt weighted towards active compounds, which were near 18% of everything screened.
DT40 TDP1 no CPT: qHTS for Inhibitors of human tyrosyl-DNA phosphodiesterase 1 (TDP1): qHTS in cells in absence of CPT. DT40 Tdp1-/- hTDP1 cells, no CPT, ATP luminescence, 48 h. 420,000 tested, 15% active. Potency, µM (titrated, usually from 46.2 µM), for the others: at the highest dose activity change, negative = growth inhibition, actives largely listed as inhibitors. AID 686978, 2013; further: nearly all actives have a fitted effect of over 55% in size
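Luminescent ATP content (CellTiter-Glo) served as the growth readout. Knockout chicken DT40 cells expressing human TDP1 were exposed to compounds without camptothecin for a minimum 48 hr at 37 °C.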
KAT2A inh: inhibitors of human GCN5L2 histone acetyltransferase. GCN5L2 HAT assay, ThioGlo1 CoA-SH fluorescence. 390,000 tested, 0.21% active. Potency, µM (top dose mostly 58.9 µM), without a hit: at the highest dose activity change, negative = inhibition, usual class: inhibitors. Q92830
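GCN5L2 (20nM final) in 50mM HEPES, 0.1mM EDTA pH 7.5, 0.01% Tween-20 was preincubated 15 min at room temperature with compound, then given ThioGlo1 (50uM), H3(1-25) peptide (75uM) and acetyl-CoA (70uM); CoA-thiol fluorescence (Ex340/Em540) was read at 0 and 20 min.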
DT40 TDP1 CPT: DT40-hTDP1 cell growth loss with CPT; chicken DT40 Tdp1-/-;hTDP1 cells + 20 nM CPT, ATP luminescence, 48 h; Potency, µM (top dose mostly 46.2 µM), inactives show top-dose activity change, negative = growth inhibition, usual class: inhibitors; 420,000 tested, 12% active; further: nearly all actives have a fitted effect of over 55% in size
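Cell growth measured by CellTiter-Glo luminescence after a minimum 48 h, 37 C compound exposure with 20 nM CPT in Tdp1-knockout DT40 cells stably expressing hTDP1, seeded 400/well; qHTS titration format.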
PLK1 PBD block: inhibitors of human PLK1 polo-box domain binding | Potency, µM, without a hit: max response, negative = inhibition, most hits filed as inhibitors | P53350 | Plk1 PBD binding of FITC phosphopeptide, fluorescence polarization | 360,000 tested, 2.8% active; further: series mostly up to about 57 µM; nearly all actives have a fitted effect of over 65% in size
TDP1 block: inhibitors of human tyrosyl-DNA phosphodiesterase TDP1; AID 485290; 350,000 tested, 0.28% active; recombinant TDP1, AlphaScreen DNA substrate cleavage; Potency, µM (titrated, usually from 130 µM), for the others: at the highest dose activity change, negative = inhibition, usual class: inhibitors; Q9NUW8; further: nearly all actives have a fitted effect of over 40% in size
Target sequence (Q9NUW8 whole entry, looked up): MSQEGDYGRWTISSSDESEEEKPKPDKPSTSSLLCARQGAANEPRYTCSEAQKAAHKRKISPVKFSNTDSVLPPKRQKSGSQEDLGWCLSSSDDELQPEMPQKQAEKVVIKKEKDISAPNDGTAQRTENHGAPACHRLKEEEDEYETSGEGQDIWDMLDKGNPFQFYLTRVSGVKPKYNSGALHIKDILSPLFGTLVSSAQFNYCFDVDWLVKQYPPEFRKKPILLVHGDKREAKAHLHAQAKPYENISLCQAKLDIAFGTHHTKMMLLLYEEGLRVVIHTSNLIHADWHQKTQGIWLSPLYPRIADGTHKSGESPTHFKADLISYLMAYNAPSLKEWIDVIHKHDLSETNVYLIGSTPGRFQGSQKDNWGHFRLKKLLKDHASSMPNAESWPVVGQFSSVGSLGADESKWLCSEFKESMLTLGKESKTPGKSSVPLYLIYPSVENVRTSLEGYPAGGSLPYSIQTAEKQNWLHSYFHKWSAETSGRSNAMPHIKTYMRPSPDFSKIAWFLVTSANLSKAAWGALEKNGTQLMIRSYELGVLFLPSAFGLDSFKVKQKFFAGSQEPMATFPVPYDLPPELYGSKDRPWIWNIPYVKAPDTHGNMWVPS
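Enzyme-compound mixtures sat 15 min at room temperature, followed by a 5 min reaction with 15 nM final substrate and 10 min with AlphaScreen beads. Recombinant human Tdp1 was used at 1 nM final.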
VDR inh: inhibitors of human vitamin D receptor | VDR-SRC2-3 peptide fluorescence polarization, 2 h | 400,000 tested, 0.93% active | P11473 | Potency, µM, for inactives: max response, negative = inhibition, most hits filed as inhibitors
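VDR–SRC2-3 interaction, FP format. Cmpds 23 nl via pintool, brief spin, 2 h ambient incubation.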
* hit, by the source's call; ? = inconclusive; . = no result shown; [ ] = dose if it differs, or a comment. The call rests on the fitted dose curve; in most records, active means well fitted curve in the direction sought with a large enough effect; inconclusive means small, poorly fitted or top-dose-only effect, or another doubt; inactive means no such curve, though single readings can be large; an effect the other way counts as inactive or inconclusive. On the % scale 0 is the no-effect control and ±100 the full control effect; potency means the concentration at half of the fitted maximal effect.

SMILES | DT40 TDP1 no CPT | KAT2A inh | DT40 TDP1 CPT | PLK1 PBD block | TDP1 block | VDR inh
O=C(NCCCN1CCN(CCCNC(=O)c2ccccc2F)CC1)c1ccccc1F | -18% | 1% | ? | 0% | 4% | 3%
CCC(C)(C)n1nnnc1C(c1ccccc1)N1CCc2ccccc2C1 (centres undefined) | 23µM* | -3% | ? | -2% | -1% | -6%
CN(CC(=O)Nc1ccc(Cl)cc1)C(=O)CCC1CCCC1 | -1% | 1% | -25% | -5% | 1% | 15%
CCCCCC(=O)/C=C/C=C\CCCCCCCC(=O)O | 3%[0.628 µM] | 2% | 3%[0.628 µM] | . | 10% | 0%
COc1ccc(C2C3=C(CC(C)(C)CC3=O)Nc3cc4c(cc32)OCO4)cc1 (centres undefined) | -9% | -12% | 0% | 2% | 7% | -22%
CCC1(c2ccc(F)cc2)NC(=O)N(CC(=O)N(C)C2CCS(=O)(=O)C2)C1=O (centres undefined) | -18% | -4% | -2% | -1% | . | -1%
O=C(CC(c1ccccc1)c1ccccc1O)NCc1ccccc1Cl (centres undefined) | 16µM* | 0% | 23µM* | -1% | 2% | -5%
Cc1cc(C)c(NC(=O)CCn2c(=O)c3cccn3c3ccccc32)c(C)c1 | 16µM* | -12% | ? | . | 5% | -7%
COc1ccc(C2(c3ccc(OC)cc3)NC(=O)N(CC(=O)Nc3ccc(OC)c(OC)c3)C2=O)cc1 | ? | -9% | -5% | -5% | 4% | 2%
CN(C)c1ccc(/C=C(/NC(=O)c2ccccc2)C(=O)N2CCCC2)cc1 | -23% | -3% | ? | 16% | -8% | -25%
O=c1c2ccccc2[nH]c(=S)n1CCCN1CCN(c2ccccc2F)CC1 | ? | 1% | 2.9µM* | -16% | . | -18%
CCN1CCc2c(C#N)c(NCc3ccccc3)nc(N(CC)CC)c2C1 | 18µM* | -11% | ? | -12% | 6% | 10%
O=C(NCc1cccc(Cl)c1)C1CCC(=O)N(CCN2CCOCC2)C1 (centres undefined) | -1% | -1% | 9% | -2% | 3% | 6%
Brc1cccc[n+]1Cc1ccc(C[n+]2ccccc2Br)cc1 | -8% | . | 3% | . | . | .
CCc1ccccc1NC(=O)C1CCCN(c2nnc(-n3c(C)ccc3C)s2)C1 (centres undefined) | 21µM* | 0% | 21µM* | . | 3% | 7%
CN(C)c1ccc(/C=C(\C#N)c2ccccc2)cc1 | 2.6µM* | -9% | 2.6µM* | 1% | 3% | -4%
COC(=O)C1=C(O)/C(=C\c2ccc(CNC(=O)C(=O)Nc3ccc(C)cc3)o2)N=C1C | ? | ? | ? | -28% | 0% | 16%
COc1ccc(C(=O)c2cn(Cc3ccc(F)cc3)c3c(F)cc(F)cc3c2=O)cc1 | 23µM* | -14% | ? | . | 6% | 20%
CC(=O)c1ccc(N(C(=O)c2csnn2)C(C(=O)NC2CCCC2)c2ccccc2)cc1 (centres undefined) | -18% | 1% | 0% | -16% | 8%[0.0935 µM] | 2%
CC(C)C(NC(=O)c1ccccc1)C(=O)N/N=C\c1ccco1 (centres undefined) | -1% | -2% | -12% | -4% | 0% | -17%
COC(=O)c1ccccc1NC(=O)C12CC3CC(C1)CC(n1cnc(Cl)n1)(C3)C2 | 16µM* | -3% | 21µM* | -7% | 3% | -7%
CN(CC(=O)Nc1ccc(F)cc1)C(=O)c1cc2c(s1)CCCCC2 | -18% | 0% | 11% | 5% | . | -11%
C/C=C\C=C\C(=O)N1CC2(CC(c3cccc(NC(=O)CC(c4ccccc4)c4ccccc4)c3)=NO2)C[C@H]1C(N)=O (some centres undefined) | 18µM* | -10% | ? | 34µM* | -1% | ?
O=C(NCc1ccccc1Cl)c1ccc(NC(=O)N2CCCCc3ccccc32)cc1 | -9% | -1% | -3% | . | 8% | 2%
COc1ccc(-c2c(C#N)c(SCC(=O)Nc3ccccc3)nc3c2CCCC3)cc1 | ? | . | 26µM* | -28% | . | -5%
SMILES | DT40 TDP1 no CPT | KAT2A inh | DT40 TDP1 CPT | PLK1 PBD block | TDP1 block | VDR inh
COc1ccc(NC(=O)c2cc3ccccc3o2)cc1S(=O)(=O)N1CCCCC1 | ? | -14% | ? | 3% | 1% | 1%
Cc1c(NC(=O)c2cc(-c3cccc(O)c3)on2)c(=O)n(-c2ccccc2)n1C | -13% | -5% | -24% | . | -3% | -2%
COc1ccc(Br)cc1CN1CCC(N2CCCC2)CC1 | ? | -9% | ? | 4% | 5% | -18%
CCN(CC)S(=O)(=O)c1ccc(S(=O)(=O)Nc2c(C)nn(C)c2C)cc1 | 4.6µM* | 0% | 6.5µM* | -16% | 4% | -11%
CC1CCc2[nH]c3ccc(C(=O)N(C)CC(=O)Nc4ccccc4Br)cc3c2C1 (centres undefined) | 12µM* | -7% | ? | -1% | . | -1%
Cc1cc(C)cc(NC(=O)Cn2c(=O)n(Cc3ccc4c(c3)OCO4)c(=O)c3oc4ccccc4c32)c1 | ? | 1% | ? | . | 0% | 4%
O=C(NNS(=O)(=O)c1ccc(Cl)cc1)NC1CCCCC1 | -23% | -24% | -5% | -2% | -3% | 12%
COc1ccc(N2CCN(CC(O)COc3ccc(C(C)C)c(C)c3)CC2)cc1 (centres undefined) | ? | 4% | ? | . | . | -6%
COc1ccc2cc(C#N)c(N3CCN(Cc4nnnn4CCC(C)C)CC3)nc2c1 | 18µM* | -15% | 21µM* | -15% | -3% | -1%
Cc1ccc(-n2ncc3c2CC(C)(C)CC3NC(=O)C2CCOCC2)cc1 (centres undefined) | -15% | 0% | -10% | 3% | 4% | -5%
CC(C)c1ccc([C@@H]2O[C@H](CCc3ccccc3)CC3=C2C(=O)OC(C)(C)O3)cc1 | 16µM* | . | ? | 0% | . | .
CCCc1ccc(-c2cc(C(=O)Nc3ccc([N+](=O)[O-])cn3)c3ccccc3n2)cc1 | ? | -11% | -24% | -4% | 3% | -7%
CN=C(NC#N)Nc1ccc(C2=NNC(=O)C[C@@H]2C)cc1 | . | . | . | . | 9%[56.1 µM] | .
C[C@@H]1CN([C@@H](C)CO)C(=O)c2cc(NS(C)(=O)=O)ccc2O[C@@H]1CN(C)S(=O)(=O)c1ccccc1 | -3% | -3% | -2% | -12% | -6% | 3%
